# SENP8 block-1 – SENP8 (human) protease inhibition; Q96LD8; recombinant SENP8, Nedd8 substrate fluorescence; inhibition, % at 20 µM; actives 0.64% (n = 360,000); AID 602440; in the data active means inhibition mostly above about 40%, no sharp cut-off; inactive means mostly below about 27%
# Target sequence (Q96LD8 whole entry, looked up): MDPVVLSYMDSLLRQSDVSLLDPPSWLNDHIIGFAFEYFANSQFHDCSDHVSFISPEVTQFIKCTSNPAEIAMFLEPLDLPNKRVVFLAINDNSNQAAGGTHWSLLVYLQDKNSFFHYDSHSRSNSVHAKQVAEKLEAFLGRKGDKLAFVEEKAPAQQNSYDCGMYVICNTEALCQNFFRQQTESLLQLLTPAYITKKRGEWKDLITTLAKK
# SENP7 inh – inhibitors of human SENP7 protease; Q9BQF6; recombinant SENP7, Z-RLRGG-aminoluciferin luminescence, 40 min; inhibition, % at 5 µM; actives 1.5% (n = 330,000); AID 434973;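 active means inhibition above about 50% at the single test dose, limit read from the data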;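 further: plate controls were DMSO with enzyme for no effect and no enzyme buffer wells for full effect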
# SENP6 inh – inhibitors of human SENP6 protease | Q9GZR1 | Recombinant SENP6 catalytic domain, aminoluciferin luminescence | inhibition, % at 10 µM | actives 1.8% (n = 330,000);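 active means inhibition above about 50% at the single tested dose, limit read from the data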;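 further: plate controls were DMSO wells with enzyme for no effect and DMSO wells lacking enzyme for full effect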
# SENP8 block-2 – blocks the human protease SENP8. actives 1.2% (n = 330,000). purified SENP8, Z-RLRGG-aminoluciferin cleavage, luminescence. inhibition, % at 10 µM; in the data active means inhibition above about 50%
# HSP90 inh – inhibitors of HSP90 luciferase refolding in rabbit reticulocyte lysate | luciferase refolding luminescence, 3 h | inhibition, % at 5.6 µM | actives 0.91% (n = 290,000);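 active means inhibition above the screen-wide mean plus 3 SD, computed separately per campaign, cut at about 16% in these data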;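 further: 0% = DMSO wells and 100% = 60 µM geldanamycin wells; inhibitors lower the luminescence because luciferase stays unfolded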
# SENP8 confirm – confirmation of human SENP8 protease inhibitors; Recombinant SENP8, Z-RLRGG-aminoluciferin luminescence, 60 min; AID 488912; shares compounds with SENP7 inh; inhibition, % at 12.5 µM; actives 40% (n = 6,200);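 active means mean inhibition across replicates above about 50%, limit read from the data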
# SENP6 conf – confirmation of human SENP6 protease inhibitors. inhibition, % at 12.5 µM. actives 58% (n = 6,200). AID 488915. shares compounds with SENP7 inh. recombinant SENP6, Z-RLRGG-aminoluciferin luminescence
# SENP7 conf – human SENP7 inhibition, confirmed; recombinant SENP7, Z-RLRGG-aminoluciferin luminescence, 40 min; inhibition, % at 12.5 µM; shares compounds with SENP7 inh; actives 69% (n = 6,200)
# Casp3 select – caspase-3 inhibition (SENP selectivity assay); shares compounds with SENP7 inh; actives 60% (n = 6,200); purified caspase-3, Z-DEVD-aminoluciferin luminescence, 60 min; inhibition, % at 12.5 µM; AID 488918;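 active means mean inhibition above about 50%, limit read from the data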;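 further: plate controls were enzyme with DMSO for no effect and wells without caspase-3 for full effect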
# Target sequence (P42574 28-227 limits assumed): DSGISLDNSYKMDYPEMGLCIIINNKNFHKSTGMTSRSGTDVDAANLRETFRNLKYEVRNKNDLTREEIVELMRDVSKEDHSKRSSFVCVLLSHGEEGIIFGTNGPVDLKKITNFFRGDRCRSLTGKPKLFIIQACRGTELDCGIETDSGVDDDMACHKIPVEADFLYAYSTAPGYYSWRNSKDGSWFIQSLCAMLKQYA
# SENP luc ctr – interferes with luciferase luminescence in SENP counter-screen; shares compounds with SENP7 inh; Pre-incubated SENP8/Z-RLRGG-aminoluciferin, luciferase luminescence interference; inhibition, % at 12.5 µM; actives 39% (n = 6,200); AID 488919;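 active means mean inhibition above about 50% when retested at one dose, limit read from the data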;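 further: plate controls were DMSO wells with completed reaction for no effect and substrate without enzyme for full effect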
# * = called active by the depositor; i = inactive; x = no result given. Most compounds without a hit are left out; they make up all but 2.8% or so of the library.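 How the source made its calls, unless noted: active means mean inhibition above about 50% in the one-dose retest (limit read from the data); inactive means the rest.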
SMILES,SENP8 block-1,SENP7 inh,SENP6 inh,SENP8 block-2,HSP90 inh,SENP8 confirm,SENP6 conf,SENP7 conf,Casp3 select,SENP luc ctr
COc1cccc(N=Cc2c(O)c3ccccc3oc2=O)c1,-311.3,27.1,62.3*,8.9,0.9,17.7,22.3,75.9*,14.9,13.4
COc1ccc(-c2cc3nc4n(c(=O)c3s2)CCCCC4)cc1,-402.6,18.3,45.9,30.4,-2.9,x,x,x,x,x
O=C(COC(=O)c1cccnc1Cl)c1ccccc1,0.6,65.4*,78.5*,23.5,12.7,56.3*,52.7*,87.0*,86.0*,71.1*
CC1=NN(C(N)=S)C(=O)C1N=Nc1ccc([N+](=O)[O-])cc1 (stereo not drawn),26.0,88.7*,89.8*,87.3*,0.0,26.4,5.4,-2.7,-4.4,-7.9
O=C(O)c1ccc(/C=N/Nc2nc3ccccc3[nH]2)cc1,-193.3,57.9*,-3.5,49.5,4.0,14.0,17.1,46.2,33.1,3.8
N/C(=N\OC(=O)c1ccc(Cl)cc1Cl)c1ccccc1,17.8,98.9*,100.8*,93.5*,16.0,98.1*,99.2*,103.1*,97.9*,97.6*
COc1ccccc1/C=C1/C(=O)N(c2ccc([N+](=O)[O-])cc2)N=C1C,23.3,20.5,27.1,25.6,3.4,x,x,x,x,x
CC1=NN(c2ccc(C(=O)O)c(N)c2)C(=O)C1,-44.1,17.9,35.3,-0.8,1.2,x,x,x,x,x
CC1Cc2ccccc2N1CC(=O)NC(=O)NC1CCCCC1 (stereo not drawn),2.8,6.3,5.1,-1.5,-2.9,x,x,x,x,x
O=C1/C(=C\c2ccc(-c3ccccc3[N+](=O)[O-])o2)C(c2ccccc2)=NN1c1ccccc1,35.6,10.6,57.6*,3.7,0.4,-18.2,-7.4,-7.4,-10.0,-5.7
O=c1c(Cl)c(NCCCO)cnn1-c1nc2ccccc2[nH]1,-358.4,69.0*,62.0*,49.6,3.7,58.8*,56.5*,84.9*,89.1*,36.2
Cc1ccc(C(=O)OCC(=O)Nc2ccc(Cl)cn2)s1,7.2,-13.8,-14.5,-2.6,x,x,x,x,x,x
COc1cccc(NC(=O)c2cc([N+](=O)[O-])ccc2NCc2cccnc2)c1,9.9,-1.7,-14.2,-4.7,9.7,x,x,x,x,x
CCc1ccc(NC2=NC(C(=O)c3ccccc3)CC(=O)N2)cc1 (stereo not drawn),14.4,-7.0,-4.2,0.6,-0.1,x,x,x,x,x
COc1cc(NC(=O)Cn2c(=O)n(CC3CCCO3)c(=O)c3ccccc32)cc(OC)c1 (stereo not drawn),0.1,4.6,10.4,0.9,-1.3,x,x,x,x,x
Cc1cc(C)cc(NC(=O)Nc2ccc(N3CCCCC3)cc2)c1,23.7,81.8*,81.3*,79.7*,-2.8,16.1,20.4,42.0,33.4,20.5
CC(C)CCN1C(=O)c2ccc(C(=O)Nc3ccc(O)cc3C(=O)O)cc2C1=O,2.7,-8.3,-9.5,-3.0,-2.2,x,x,x,x,x
O=C(Nc1sc2c(c1C(=O)O)CCCCC2)c1ccccc1,-100.1,83.0*,99.5*,94.8*,4.5,97.3*,99.8*,103.4*,97.7*,98.5*
CCN(CC)S(=O)(=O)c1cccc(-c2nc3n(n2)Cc2ccccc2-3)c1,25.2,7.8,-13.2,-17.9,-1.0,x,x,x,x,x
Cc1cccc(OCC(O)Cn2ccnc2C)c1 (stereo not drawn),6.7,2.1,-8.0,-1.9,0.5,x,x,x,x,x
O=c1oc(Nc2ccccc2F)nc2ccccc12,-139.2,42.3,76.2*,54.2*,4.3,4.1,98.8*,103.2*,99.3*,98.0*
COCCNC(=O)CN(C(=O)c1ccc(N2CCCC2)nc1)c1ccc(F)c(Cl)c1,-5.0,1.4,50.7*,56.1*,-1.5,13.3,9.9,12.2,4.2,7.1
CCOC(=O)c1c(C)[nH]c(C(=O)COC(=O)c2ccc([N+](=O)[O-])o2)c1C,27.2,3.3,18.2,-0.8,x,x,x,x,x,x
CCN1C/C(=C/c2ccc(OC)c(O)c2)C(=O)/C(=C/c2ccc(OC)c(O)c2)C1,4.2,0.7,-15.8,6.9,13.7,x,x,x,x,x
COc1ccc(-n2c(Cc3cccn3C)nnc2SCC(=O)Nc2cccc(C)c2C)cc1,2.4,-1.8,-2.6,3.8,2.9,x,x,x,x,x
SMILES,SENP8 block-1,SENP7 inh,SENP6 inh,SENP8 block-2,HSP90 inh,SENP8 confirm,SENP6 conf,SENP7 conf,Casp3 select,SENP luc ctr
COc1ccc([C@@H]2CC(=O)c3c(O)cc(O)cc3O2)cc1O,2.7,4.2,28.1,14.9,x,x,x,x,x,x
O=C(O)c1cc(/C=C/c2ccc(N3CCOCC3)c([N+](=O)[O-])c2)nc2ccccc12,-104.2,62.9*,76.8*,52.6*,11.3,73.0*,68.3*,91.1*,81.0*,71.4*
Cc1ccc(NC(=O)C2CCCN(C(=O)Nc3ccc(F)cc3)C2)cc1 (stereo not drawn),11.7,-5.8,-8.2,0.0,0.4,x,x,x,x,x
Cc1cccc(N=C2NC(=O)/C(=C/c3cccs3)S2)c1,-8.4,6.7,52.1*,7.4,-6.3,6.4,16.3,22.9,15.8,5.9
O=c1oc(Nc2ccccc2Cl)nc2ccccc12,-96.6,x,x,x,8.8,x,x,x,x,x
CSCCC(NC(=O)OC(C)(C)C)C(=O)Oc1ccc2c(=O)c(-c3ccc4c(c3)OCCO4)coc2c1 (stereo not drawn),-208.0,48.0,61.8*,32.9,3.9,13.8,18.2,57.6*,76.0*,13.1
CC1CCCC(C)N1C(=O)CSc1nc(N)c(-c2ccccc2)c(=O)[nH]1 (stereo not drawn),6.6,86.6*,6.6,6.6,0.8,4.4,4.2,0.9,0.6,1.0
Cc1ccc(CONC(=O)c2cccc(C)c2)cc1,9.0,48.1,64.6*,34.0,x,46.2,43.2,78.4*,76.7*,56.0*
COc1ccc(CN2CC(=O)N(c3ccc(C)cc3C)C2=S)cc1OC,24.2,-9.2,-26.7,-7.6,4.6,x,x,x,x,x
CCN(CC)S(=O)(=O)c1ccc(NC(=O)c2ccccn2)cc1,11.8,59.4*,63.8*,38.9,1.2,48.7,48.1,80.8*,67.7*,57.0*
CC(C)(C)c1ccc(C(=O)n2cnc3ccccc32)cc1,4.3,-11.0,-30.3,-23.7,-3.2,x,x,x,x,x
O=C(Nc1ccc(NC(=O)c2ccco2)cc1)c1ccc2c(c1)OCO2,4.2,62.5*,53.7*,31.1,1.3,6.2,12.8,-3.1,8.5,3.0
COc1ccccc1-n1c(=O)oc2ccc(Cl)cc2c1=O,4.1,12.1,53.0*,39.8,0.3,52.8*,50.2*,55.4*,30.4,5.0
O=C(Nc1ccc2c(c1)CCC2)Nc1ccccc1F,4.8,99.2*,96.4*,91.9*,8.9,69.3*,95.4*,101.8*,92.3*,75.9*
CC(C)C(=O)Nc1ccc(Cl)cc1-c1nc2ccccc2[nH]c1=O,-26.1,-3.9,20.0,1.2,2.5,x,x,x,x,x
Cc1ncsc1C(=O)Nc1nc2c(s1)CCCC2,-41.4,98.9*,96.0*,91.8*,1.0,52.5*,98.2*,103.1*,97.6*,53.2*
Cc1occc1C(=O)NNC(=O)Nc1ccc(F)cc1F,12.3,8.7,-8.1,-1.5,-3.3,x,x,x,x,x
O=C(Nc1ccccc1O)c1ccc2c(c1)C(=O)N(Cc1ccco1)C2=O,6.1,-17.0,-2.3,-5.7,-4.0,x,x,x,x,x

# Screens (PubChem BioAssay)
